From PubChem BioAssay AID1868 (National Center for Advancing Translational Sciences (NCATS), 2009)
The campaign covered roughly 270,000 compounds. About 20 (0.007%) were called active. The call rests on the fitted dose curve; in most records, active means well fitted inhibition curve with a large enough effect; inconclusive means small, poorly fitted or top-dose-only effect, or effect the other way; inactive means flat fitted curve, though single readings scatter. These entries were drawn from the full list.

Molecular target: Galactokinase (Homo sapiens) (UniProt P51570)
Assay: qHTS Assay for Inhibitors of Human Galactokinase (GALK)
Conditions: Purified GALK, Kinase-Glo residual ATP luminescence; series mostly up to 57.5 µM; activity change, negative = inhibition: at the top concentration
From the text: NIH Molecular Libraries Probe Production Centers Network [MLPCN] NIH Chemical Genomics Center [NCGC] MLPCN Grant: R03 MH085689-01 Assay Submitter (PI): Kent Lai (University of Utah School of Medicine, 50 N Mario Capecchi Drive, Salt Lake City, UT 84132) NCGC Assay Overview: Inherited deficiency of galactose-1-phosphate uridyltransferase (GALT) can result in a potentially lethal disorder called Classic Galactosemia (OMIM 230400). Several lines of evidence indicate that an elevated level of galactose-1-phosphate (gal-1-p), the product of galactokinase (GALK), is a major, if not sole, pathogenic mechanism in patients with classic galactosemia. Therefore, finding inhibitors of GALK is a potential novel therapy for this inherent metabolic disease and is the long term goal of this project. GALK (provided by the assay submitter) was assayed using ATP and D-(+)-Galactose (Sigma-Aldrich cat# G0750) as substrates. Promega Kinase-Glo Plus (cat# V3774) technology was used to detect the residual ATP following kinetic reaction. Briefly, the Kinase-Glo Plus contains Ultra-Glo [2] luciferase and D-luciferin which generates a bioluminescence signal from the remaining ATP.
NCGC Assay Protocol Summary: Three uL/well of ATP-buffer solution (35 uM ATP, 20mM HEPES pH8.0, 5 mM MgCl2, 60 mM NaCl, 1 mM DTT, 0.01% BSA final concentration) was dispensed into 1536-well, assay plates (Greiner, solid white medium-binding plates) with Aurora Discovery BioRAPTR Flying Reagent Dispenser (FRD; Beckton-Dickenson). Compound solution (23 nL) was transferred to the assay plate using the Kalypsys 1536-pin tool. One uL/well GALK-galactose solution (5 nM GALK, 100 uM galactose, 20 mM HEPES pH8.0, 5 mM MgCl2, 60 mM NaCl, 1 mM DTT, 0.01% BSA final concentration) was then added using the FRD yielding a total kinase reaction volume of 4 uL/ well. After 1 hour of room temperature incubation, 4 uL Kinase-Glo Plus reagent was added for a final assay volume of 8 uL/ well. Luminescence was detected with the ViewLux plate reader (Perkin Elmer, Waltham, MA) after 10 min incubation using a 1 sec exposure time and 2x binning.
On the % scale 0 is the no-effect control and ±100 the full control effect.

Galactokinase (Homo sapiens), sequence (P51570 whole entry, looked up): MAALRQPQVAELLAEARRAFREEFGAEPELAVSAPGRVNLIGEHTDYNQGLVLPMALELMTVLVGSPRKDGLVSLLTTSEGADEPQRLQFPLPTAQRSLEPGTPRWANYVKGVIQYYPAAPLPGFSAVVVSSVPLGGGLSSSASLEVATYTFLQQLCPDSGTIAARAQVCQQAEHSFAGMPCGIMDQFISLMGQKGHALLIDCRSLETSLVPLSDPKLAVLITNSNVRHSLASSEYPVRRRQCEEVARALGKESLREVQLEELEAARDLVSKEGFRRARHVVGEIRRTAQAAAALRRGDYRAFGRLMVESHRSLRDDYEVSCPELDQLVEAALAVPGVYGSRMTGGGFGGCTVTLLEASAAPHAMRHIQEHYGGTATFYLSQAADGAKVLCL

Activity change, negative = inhibition, inactive:
Brc1ccccc1CN1CCC(Cc2ccccc2)CC1 -0.837%
CC1CCN(C2=NC(=O)/C(=C/c3ccc(O)cc3)S2)CC1 -3.46%
CC1(C)Cc2c(sc(NC(=O)C(=O)N3CCOCC3)c2C#N)CO1 -2.42%
COc1cc(Cl)ccc1OCc1cc(C(=O)N2CC[C@@H]3CCCC[C@H]3C2)no1 3.62%
CCOc1ccc(CN2CCNC(=O)C2CC(=O)NCCCC2CCCC2)cc1 (configuration not stated) -3.91%
CCOc1ccc(S(=O)(=O)N2CCCC(C(=O)N3CCC(C(N)=O)CC3)C2)cc1Cl (configuration not stated) 6.26%
C=CCOc1ccc(/C=C/C(=O)OCC(=O)NC2CCCCCC2)cc1 0.149%
CN(c1ccccc1)S(=O)(=O)c1ccc(NC(=O)COc2ccccc2)cc1 -2.58%
Oc1cccc(/C=N/Nc2ccc(Cl)nn2)c1O 3.86%
O=C(NCCNc1ccc([N+](=O)[O-])cc1Cl)c1ccccc1F 2.76%
COc1ccc(S(=O)(=O)/N=C2\C=C(NS(=O)(=O)c3ccccc3)C(=O)c3ccccc32)cc1 2.13%
Cn1c(Nc2cccc(Cl)c2)nc2ccccc21 3.7%
CCn1c(=O)c(C(=O)NCc2ccc3c(c2)OCO3)c(O)c2ccccc21 -0.778%
O=C(Nc1ccc(Cl)c(Cl)c1)c1ccccc1NC(=O)C1CC=CCC1C(=O)O (configuration not stated) -1.72%
Cc1cccc(N2CCN(C(=O)CCS(=O)(=O)c3ccc4c(c3)NC(=O)C(C)S4)CC2)c1C (configuration not stated) -0.901%
CC(C)(C)NC(=O)C(c1ccc(Cl)cc1)N(CCO)C(=O)c1snc(C(N)=O)c1N (configuration not stated) 9.43%
O=C(CN1CCCC1)Nc1sc2c(c1C(=O)Nc1ccccc1)CCCC2 0.0885%
O=C(N/N=C/c1cccc(OCc2ccccc2)c1)c1ccc(Br)o1 4.11%
Cc1cc(C)n(CC(O)COc2ccc(C(C)(C)C)cc2)n1 (configuration not stated) 6.25%
COc1ccc(Oc2cn[nH]c2-c2ccc(OC)cc2O)cc1 6.03%
CSc1nnc(NC(=O)c2nc(S(=O)(=O)Cc3ccc(C)cc3)ncc2Cl)s1 -8.93%
Cc1cc(N=Nc2ccc3ccccc3c2)ccc1O -2.63%
Cc1ccc(-c2nc(-c3ccncc3)no2)c(C)c1 0%
CCCNC(=O)CCn1nc(-c2ccccc2)c2ccccc2c1=O 0.567%
COc1ccc(C(=O)/C=C/c2cccnc2)c(OC)c1 0.185%
COc1ccc(S(=O)(=O)N2CCN(C(=O)N(C)C)C2C)cc1 (configuration not stated) -1.94%
CN(C)S(=O)(=O)N1CCC(Oc2cccc(C(=O)NCCCC3CCCC3)c2)CC1 -10.2%
O=C(Nc1ccccc1)c1ccc2c(c1)OCCCO2 3.05%
Cc1[nH]n(C(N)=S)c(=O)c1N=Nc1ccc(Cl)cc1Cl 4.38%
O=C(NC(=S)Nc1ccc(Cl)cc1Cl)C1CC1 2.25%
COc1cccc(CNc2ncc(-c3ccccc3)n2C)c1 -6.73%
CCOc1ccccc1/C=N/Nc1nc2ccccc2o1 -3.29%
COc1ccc(CNc2cc(C)cc(C)c2)cc1OC 3.43%
Cc1ccc(NC(=O)Nc2cccnc2)cc1 4.12%
COc1ccc2cc(C(=O)C3CCCN(C(=O)c4sc(C)nc4C)C3)ccc2c1 (configuration not stated) 7.03%
CC(C)(C)C(=O)Nc1ccc(-c2cn3cccnc3n2)cc1 -0.896%
CC1(C(=O)N/N=C/c2cc3c(cc2Br)OCO3)CC1(Br)Br (configuration not stated) -6.75%
c1ccc(Cc2ccc(OCCn3ccnc3)cc2)cc1 2.93%
CNS(=O)(=O)c1ccc(NC(=O)Nc2ccc3c(c2)OCO3)cc1 2.4%
CC(=O)N(C)c1ccc(NC(=O)Nc2cccc3ccccc23)cc1 4.09%
Cc1nonc1NC(=O)c1oc2ccccc2c1C 4.67%
O=C(NCCCN1CCOCC1)c1ccc2c(c1)N(Cc1cccc(F)c1)C(=O)c1ccccc1S2 -2.22%
CSc1ccccc1OCc1cc(C(=O)N2C[C@H]3CC[C@H]2C3)no1 -3.8%
O=C(CNC(=O)Cc1ccccc1)N=Nc1c(O)[nH]c2ccc(Br)cc12 -8.43%
O=C(O)Cc1ccc(NC(=O)Nc2cccc3ccccc23)cc1 0.889%
COc1ccc(C(=O)NC2=NCCS2)c(OC)c1 -5.52%
CCCOC1CCCN(C(=O)c2cc(COc3cncc(Cl)c3)on2)C1 (configuration not stated) 1.7%
CCc1ccc(C(=O)NC(=S)Nc2ccccc2N2CCOCC2)cc1 -4.65%
Nc1cc(N)nc(SCc2cccc(F)c2)n1 -1.43%
Cc1ccc(NS(=O)(=O)c2ccc3c(c2)n(C)c(=O)c(=O)n3C)c(C)c1 -0.414%
COc1ccc(N(Cc2ccc(N(C)C)cc2)C(=O)c2ccc(S(C)(=O)=O)cc2)cc1 -2.56%
CCCCC(=O)Nc1ccccc1N1CCN(c2ccc(F)cc2)CC1 -6.49%
CC(=O)Nc1ccc(NC(=O)C2CCCN2S(=O)(=O)c2cccc(C(F)(F)F)c2)cc1 (configuration not stated) 1.26%
COc1ccc(-c2noc(CCCC(=O)NC3CCCC3)n2)cc1OC 1.8%
O=C(/C=C/c1ccco1)NC(=S)Nc1ccccc1Br 5.8%
COc1ccc(CCNC(=O)C2CCCN(S(=O)(=O)c3ccc(OC)cc3)C2)cc1 (configuration not stated) 10.8%
Cc1ccnc(NC(=O)CCNS(=O)(=O)c2ccc(C)c(C)c2)c1 -1.07%
O=C(Nc1nnc(C2CC2)s1)c1cc(Cl)sc1Cl -5.34%
COc1ccc(Nc2ncnc3sc(C)cc23)cc1 1.63%
O=C(CN1CCC(NC(=O)C2CC2)CC1)Nc1ccccc1[N+](=O)[O-] -0.918%
Cc1cccc(C(=O)NC(=S)N(C)C2CCCCC2)c1 -5.91%
CN(CCO)c1ccc(/C=N/Nc2nncc3ccccc23)cc1 21.5%
O=C(NCC(=O)N1CCN(c2ccccc2F)CC1)c1cccs1 -7.14%
Cc1ccc2nc(N3C(=O)C(O)=C(C(=O)c4ccco4)C3c3cccc(O)c3)sc2c1 (configuration not stated) -6.84%
C[n+]1cc(-c2ccccc2)oc1-c1ccccc1 -1.02%
Cc1cnc(NC(=O)c2ccc(Cl)nc2)s1 2.83%
C=CCN1CCN(C(=O)CCCc2ccccc2)CC1 3.4%
COc1ccc(N2CCN(S(=O)(=O)c3ccc4c(c3)N(C(C)=O)CCO4)CC2)cc1 -0.739%
O=C(O)CCC(=O)N(Cc1ccccc1)Cc1ccccc1 0%
Cc1noc(C)c1CCC(=O)N1CCCC(CO)(Cc2ccccc2)C1 (configuration not stated) 2.49%
O=C(c1noc2c1CCCC2)N1CCc2ccccc2C1 -2.74%
Cc1cccc(NC(=O)c2ccc3c(=O)n(CC4CCCO4)c(=S)[nH]c3c2)c1 (configuration not stated) 14.2%
COc1cccc(NC(=O)C(=O)c2cn(CC(=O)N3CCOCC3)c3ccccc23)c1 0.368%
CCOC(=O)C1CCCN(CCSc2ccc(C)cc2)C1 (configuration not stated) -3.07%
O=C(Nc1ccc(S(=O)(=O)NCC2CCCO2)cc1)c1ccc(F)cc1 (configuration not stated) -2.11%
Cc1ccccc1NC(=S)NC(=O)Cc1ccc(Cl)cc1 7.47%
COCCN1CCN(C(=O)c2cc(COc3ccc(F)cc3Cl)on2)CC1 5.12%
COc1ccc(N(C(=O)c2snc(C(N)=O)c2N)C(C(=O)NC2CCCC2)c2ccc(C)o2)c(OC)c1 (configuration not stated) -1.02%
O=C(CCl)NNc1nc(-c2ccccc2)c2cc(Cl)ccc2n1 0.907%
CCOC(=O)Nc1ccc2c(c1)N(C(=O)CCCl)c1ccccc1[S@]2=O -2.31%
NC(=O)CSc1nnc(NC(=O)c2ccc(Br)o2)s1 3.28%
CN(C(=O)CCN1C(=O)/C(=C/c2ccccc2F)SC1=S)C1CCS(=O)(=O)C1 (configuration not stated) 7.27%
O=C(CC(n1cncn1)C(Cl)(Cl)Cl)c1ccc([N+](=O)[O-])cc1 (configuration not stated) 1.45%
Cc1ccc(NC(=O)CSc2cccc3cccnc23)c(C)c1 -1.71%
Cc1ccc(/C=N/NC(=O)c2cc3ccccc3cc2O)o1 0.24%
COc1ccc(OCc2cc(C(=O)N3CCCC3)no2)c2ccccc12 -7.05%
COc1ccccc1C(=O)NC(=S)Nc1ccccc1N1CCCCC1 -4.03%
COc1ccc([N+](=O)[O-])cc1N(CC(=O)Nc1ccccc1C(=O)N1CCOCC1)S(C)(=O)=O 2.62%
COc1cccc(C(=O)N/N=C(\C)c2cccc(NC(=O)c3ccc(F)cc3)c2)c1OC -11.7%
Oc1ccccc1-c1cc(-c2ccc(Cl)cc2)n[nH]1 -6.23%
CCSc1nc2sc3c(c2c(=O)n1-c1ccc(C)cc1)CCN(C)C3 -3.96%
COc1ccc(NCCc2ccccn2)cc1 -1.27%
Cc1ccc(NS(=O)(=O)c2ccc3c(c2)oc(=O)n3C)c(C)c1 2.68%
O=C(Nc1cccc(Cl)c1Cl)c1ccccc1NC(=O)C1CC=CCC1C(=O)O (configuration not stated) -4.93%
S=C(Nc1ccc(Cl)cc1Cl)N1CCCC1 0.847%
O=C(Nc1ccnn1C1CCN(Cc2cccc(OCCO)c2)CC1)C1CCCC1 3.25%
CC(C)(C)c1ccc(Cn2nnc3c(=O)[nH]c(C4CCCN(C(=O)c5ccco5)C4)nc32)cc1 (configuration not stated) -1.13%
CCc1ccccc1OCC(=O)Nc1ccc2c(c1)OCCO2 13.3%
O=[N+]([O-])c1ccc2c(c1)Nc1nc3ccccc3nc1N2 6.04%
CC1CN(C(=O)CCC(=O)NCCCN2CCC(Cc3ccccc3)CC2)c2cc(Cl)ccc2O1 (configuration not stated) -0.958%
Cc1ccc(CSc2nsc(C)c2C#N)cc1 -1.65%
CC(=O)c1ccc(NC(=O)c2sc3nc4n(c(=O)c3c2C)CCCCC4)cc1 3.59%
CC(C)=CCN1CCN(CCCc2ccccc2)CC1CCO (configuration not stated) 3.23%
O=C(Nc1ccc(C2CC2(Cl)Cl)cc1)c1cccc([N+](=O)[O-])c1 (configuration not stated) 0.976%
COc1ccccc1/C=C/C(=O)NC(=S)N1CCOCC1 -1.25%
COC(=O)c1ccc(COc2ccc(/C=C/C(=O)c3ccc(OC)c(CSCC(=O)O)c3)cc2OC)cc1 -6.55%
COc1ccc(NC(=O)CCCC2CCCCC2)c(OC)c1 -2.48%
O=c1c2ccccc2ncn1CCCCOc1ccccc1F 1.26%
Brc1ccccc1/C=N/Nc1nc2ccccc2o1 -2.18%
COc1ccc(OC)c(NC(=O)Cc2cccs2)c1 -3.6%
CC(CN1CCOCC1)OC(=O)c1ccc(C(C)(C)C)cc1 (configuration not stated) 5.88%
O=C(CNC(=O)c1ccc(F)cc1)c1ccccc1 7.94%
